The values below come from PubChem BioAssay (NCI).

The panel holds about 83,000 compounds, 20% with a hit somewhere; the sample as a whole holds those more often.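 Activity criterion: percent growth below 10, measured after cells in 96-well plates were exposed to a single compound concentration for 48 hours.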 Values without a mark were called inactive. Active and inactive are the calls of the source.

Some test systems named below: SK-MEL-2 melanoma; EKVX NSCLC; SN12C renal; UO-31 renal; TK-10 renal; ACHN renal; A498 renal; CCRF-CEM leukemia; MOLT-4 leukemia; SR leukemia; RPMI-8226 leukemia; OVCAR-8 ovarian; OVCAR-5 ovarian; OVCAR-4 ovarian; IGROV1 ovarian; OVCAR-3 ovarian; HS 578T breast; NCI/ADR-RES ovarian; SK-OV-3 ovarian.
Holding throughout (experiment): NCI-60 one-dose screen, 48 h (100 = growth as untreated, 0 = no growth, -100 = all killed)
Holding throughout (details): 10 µM unless noted

For the compound `O=[N+]([O-])c1ccc(NS(=O)(=O)c2cc(Cl)ccc2Cl)c2ccccc12`, the growth was 18.7% with SK-MEL-2 melanoma; 50.9% in the experiment with EKVX NSCLC; 45.8% in the experiment with SN12C renal; 43% with UO-31 renal; 75.8% in the experiment on TK-10 renal; 78.9% with ACHN renal. Moreover, the growth in the experiment on A498 renal was 23.9%; in the experiment with CCRF-CEM leukemia, 29.1%; with MOLT-4 leukemia, 46.8%; in the experiment on SR leukemia it was 60.1%; in the experiment with RPMI-8226 leukemia, 14.1%; in the experiment with OVCAR-8 ovarian it was 79.5%. Besides, the growth in the experiment with OVCAR-5 ovarian was 89.1%; in the experiment with OVCAR-4 ovarian it was 54%; with IGROV1 ovarian, 82.3%; in the experiment on OVCAR-3 ovarian it was 33.7%; in the experiment on HS 578T breast, 54.3%; in the experiment with NCI/ADR-RES ovarian it was 59.3%.

As for `S=c1[nH]nc(Cn2c3ccccc3c3ccncc32)o1`, the growth is 96.6% in the experiment with SK-MEL-2 melanoma; 106% with EKVX NSCLC; 102% in the experiment with SN12C renal; 97.3% in the experiment with UO-31 renal; 102% in the experiment on TK-10 renal; 98.3% in the experiment with ACHN renal. Also, the growth with A498 renal is 97.3%; with CCRF-CEM leukemia, 84.6%; with MOLT-4 leukemia, 93.8%; in the experiment on SR leukemia, 99.9%; in the experiment on RPMI-8226 leukemia, 97.3%; in the experiment with OVCAR-8 ovarian, 94.2%. The growth in the experiment on OVCAR-5 ovarian was 102%; with OVCAR-4 ovarian, 96.7%; in the experiment with SK-OV-3 ovarian, 94.5%; in the experiment with OVCAR-3 ovarian it was 97.8%; in the experiment with HS 578T breast, 106%; in the experiment with NCI/ADR-RES ovarian, 102%.

Regarding `CCOc1ccc(NC(=O)Nc2cc(C(C)C)ccc2C)cc1`, the growth in the experiment with SK-MEL-2 melanoma is 68.6%; in the experiment with EKVX NSCLC, 96.1%; with SN12C renal it was 57.3%; in the experiment on UO-31 renal, 15.2%; in the experiment with TK-10 renal, 55%; with ACHN renal, 20.6%. Besides, the growth in the experiment on A498 renal is 87.2%; with CCRF-CEM leukemia it was 44.4%; in the experiment with MOLT-4 leukemia it was 72.2%; in the experiment with SR leukemia, 36.6%; in the experiment with RPMI-8226 leukemia, 43.4%; in the experiment with OVCAR-8 ovarian, 27.1%. In addition, the growth was 57.7% in the experiment with OVCAR-5 ovarian; 44.6% with OVCAR-4 ovarian; 50.9% in the experiment with OVCAR-3 ovarian; 4.79% (active) with HS 578T breast; 58.7% with NCI/ADR-RES ovarian.

Turning to `COc1cc(NC(C)CCCN2C(=O)c3ccccc3C2=O)c2nccc(C)c2c1OC` (stereo not drawn), the growth in the experiment with SK-MEL-2 melanoma is 87.6%; in the experiment with EKVX NSCLC it was 98.4%; in the experiment on SN12C renal, 126%; in the experiment on UO-31 renal, 80.9%; in the experiment with TK-10 renal it was 122%; in the experiment on ACHN renal, 110%. Also, the growth is 92.9% with A498 renal; -14.2% (active) in the experiment with CCRF-CEM leukemia; -44.2% (active) in the experiment with MOLT-4 leukemia; 33% in the experiment with SR leukemia; 64.3% in the experiment on RPMI-8226 leukemia; 91.6% in the experiment on OVCAR-8 ovarian. Further, the growth with OVCAR-5 ovarian is 110%; with OVCAR-4 ovarian, 70.5%; in the experiment with SK-OV-3 ovarian, 107%; in the experiment on IGROV1 ovarian, 44.1%; in the experiment on HS 578T breast, 98.7%; in the experiment on NCI/ADR-RES ovarian it was 74%.

Take `COc1cc(-c2nc3sc(C)cn3c2/C=C2\C(=O)Nc3ccccc32)c(Br)c(OC)c1OC`: the growth in the experiment with SK-MEL-2 melanoma is 74.3%; with EKVX NSCLC, 31.5%; in the experiment on SN12C renal, 90.9%; in the experiment on UO-31 renal it was 24.8%; in the experiment with TK-10 renal, 56.5%; in the experiment with ACHN renal, 57%. Also, the growth in the experiment on A498 renal is 22.6%; in the experiment with CCRF-CEM leukemia, 34.7%; in the experiment with MOLT-4 leukemia, 39.9%; in the experiment on SR leukemia it was 3.87% (active); in the experiment with RPMI-8226 leukemia, 28.6%; in the experiment with OVCAR-8 ovarian, 65%. The growth with OVCAR-5 ovarian was 81.6%; with OVCAR-4 ovarian, 54.4%; with SK-OV-3 ovarian it was 31.2%; in the experiment with IGROV1 ovarian, -11.8% (active); in the experiment with HS 578T breast, 15.7%; in the experiment on NCI/ADR-RES ovarian, 22.9%.

On to `Cc1ccc2c(C3C(C#N)=C(N)Oc4cc5ccccc5cc43)cc(=O)oc2c1` (stereo not drawn), for which the growth with SK-MEL-2 melanoma was 27.8%; with EKVX NSCLC it was 40%; with SN12C renal, 46.3%; in the experiment with UO-31 renal, 47.3%; with TK-10 renal it was 47.6%; in the experiment with ACHN renal, 50.6%. For the same compound, the growth in the experiment with A498 renal was 30.8%; in the experiment on CCRF-CEM leukemia, 13%; with MOLT-4 leukemia it was 20.8%; with SR leukemia, 16.9%; in the experiment on RPMI-8226 leukemia, 21.9%; in the experiment with OVCAR-8 ovarian it was 24.5%. Also, the growth in the experiment on OVCAR-5 ovarian was 49.7%; with OVCAR-4 ovarian it was 67.6%; in the experiment on SK-OV-3 ovarian, 28.3%; in the experiment with OVCAR-3 ovarian, -4.72% (active); with HS 578T breast it was 51.6%; in the experiment with NCI/ADR-RES ovarian, 11.8%.

Consider `COC(OC)C1(c2ccccc2)NC(=O)NC1=O` (stereo not drawn), for which the growth was 104% with SK-MEL-2 melanoma; 112% with EKVX NSCLC; 101% in the experiment on SN12C renal; 101% in the experiment with UO-31 renal; 101% in the experiment with TK-10 renal; 108% in the experiment with ACHN renal. The growth in the experiment with A498 renal was 108%; in the experiment with CCRF-CEM leukemia it was 112%; in the experiment on MOLT-4 leukemia, 89.1%; in the experiment with SR leukemia it was 74.8%; with OVCAR-8 ovarian, 103%; in the experiment on OVCAR-5 ovarian, 122%. The growth in the experiment with OVCAR-4 ovarian is 113%; in the experiment on SK-OV-3 ovarian, 102%; with IGROV1 ovarian, 142%; in the experiment with OVCAR-3 ovarian, 126%; in the experiment on HS 578T breast, 111%; with NCI/ADR-RES ovarian, 116%.

Take `S=c1n(CNc2ccc(Cl)nn2)nc(-c2cc(Cl)cc(Cl)c2Cl)n1/N=C/c1ccc(Cl)cc1`: the growth in the experiment on SK-MEL-2 melanoma was 84.1%; in the experiment on EKVX NSCLC, 91.3%; with SN12C renal it was 103%; in the experiment on UO-31 renal, 80.8%; in the experiment on TK-10 renal it was 113%; in the experiment with ACHN renal it was 107%. The growth with A498 renal is 121%; in the experiment with CCRF-CEM leukemia it was -32.8% (active); in the experiment with MOLT-4 leukemia, 60.5%; with SR leukemia, 32.5%; in the experiment with RPMI-8226 leukemia, 61.2%; in the experiment with OVCAR-8 ovarian it was 114%. For the same compound, the growth with OVCAR-5 ovarian is 100%; in the experiment on OVCAR-4 ovarian, 87.5%; in the experiment with SK-OV-3 ovarian it was 107%; in the experiment on IGROV1 ovarian it was 76.2%; in the experiment with HS 578T breast it was 108%; in the experiment on NCI/ADR-RES ovarian, 87.4%.
